Assay outcomes deposited in PubChem BioAssay by National Center for Advancing Translational Sciences (NCATS).
Most compounds without a hit are left out; they make up all but 0.9% or so of the library.
gsp antag = antagonists of gsp mutant (McCune-Albright syndrome); gsp-mutant cells, cAMP HTRF, 30 min; Potency, µM (series often up to 76.9 µM), without a hit: at the top dose activity change, negative = inhibition, actives largely listed as inhibitors; 0.4% of 340,000 active; calls by dose curve; cell line not stated here;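 note: intracellular cAMP measured with PDE inhibitor Ro 20-1724 present during compound exposure; potency is the fitted concentration of half-maximal effect; % is set by controls: 0 for no effect and ±100 for the full control effect; nearly all actives have a fitted effect of over 65% in size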
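HTRF cAMP read-out (cAMP-d2 plus anti-cAMP antibody-K in lysis buffer, 30 min RT). Before lysis, cells are exposed to compounds with […] for 30 min at 37C in DPBS containing Ca/Mg, BSA and Tween 20.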
RXFP1 antag = RXFP1 (human) relaxin receptor antagonism | 0.59% of 350,000 active | activity change, negative = inhibition, % at 57.5 µM | HEK293-RXFP1, relaxin-stimulated cAMP HTRF, 30 min; hits give low values | Q9HBX9;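 active = activity change of -60% or lower, but not beyond a set lower limit; inconclusive = change between -60% and -40%, or beyond the set limit; inactive = change above -40%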; note: % is set by controls: 0 for no effect and ±100 for the full control effect
Target sequence (Q9HBX9 whole entry, looked up): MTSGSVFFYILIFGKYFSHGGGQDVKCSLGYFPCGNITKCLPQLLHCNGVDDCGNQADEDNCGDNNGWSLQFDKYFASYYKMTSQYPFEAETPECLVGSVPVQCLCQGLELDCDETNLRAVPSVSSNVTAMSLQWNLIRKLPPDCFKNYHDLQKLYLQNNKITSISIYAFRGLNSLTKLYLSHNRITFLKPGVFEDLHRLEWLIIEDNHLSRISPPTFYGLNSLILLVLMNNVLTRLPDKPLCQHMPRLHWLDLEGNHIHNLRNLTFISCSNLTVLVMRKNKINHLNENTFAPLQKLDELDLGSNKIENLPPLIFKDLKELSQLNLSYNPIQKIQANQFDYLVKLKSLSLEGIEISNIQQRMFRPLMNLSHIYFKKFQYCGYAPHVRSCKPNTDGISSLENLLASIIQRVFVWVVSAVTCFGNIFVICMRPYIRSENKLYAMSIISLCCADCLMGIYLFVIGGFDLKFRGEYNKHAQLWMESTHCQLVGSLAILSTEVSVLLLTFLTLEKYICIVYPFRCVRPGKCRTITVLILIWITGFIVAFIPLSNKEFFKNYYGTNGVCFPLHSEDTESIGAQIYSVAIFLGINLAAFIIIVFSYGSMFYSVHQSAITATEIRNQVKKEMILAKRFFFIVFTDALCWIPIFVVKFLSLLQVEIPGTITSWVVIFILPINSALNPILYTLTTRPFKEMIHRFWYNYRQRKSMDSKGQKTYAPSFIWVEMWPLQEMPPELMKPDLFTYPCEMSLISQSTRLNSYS
gsp agonist = gsp mutant agonism; 0.13% of 340,000 active; gsp mutant cells, cAMP HTRF, 30 min; AID 624287; Potency, µM (highest dose often 76.9 µM), inactives show top-dose activation (cAMP increase), hits mostly activators; active = well fitted activation curve with a large enough effect; inconclusive = small, poorly fitted or top-dose-only effect, or another doubt; inactive = no such curve, though single readings can be large or run the other way; cell line not stated here;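 note: phosphodiesterase inhibitor Ro 20-1724 added with compounds to block cAMP breakdown; potency is the fitted concentration of half-maximal effect; nearly all actives have a fitted effect of over 60% in size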
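Cells in DMEM/10% FBS with G418 were pretreated with compounds in DMSO plus […] (300 uM stock) for 30 min at 37C. cAMP was measured by HTRF (cAMP-d2 plus anti-cAMP antibody-K) after 30 min at room temperature.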
RXFP1 ag = activates the human relaxin receptor RXFP1 | Q9HBX9 | AID 2676 | 0.3% of 370,000 active | Potency, µM (titrated, usually from 57.5 µM), inactives show top-dose activation, hits mostly activators | HEK293T-RXFP1 cAMP TR-FRET, 30 min; response scale: percent of porcine relaxin response, buffer zero; active = well fitted activation curve with a large enough effect; inconclusive = small, poorly fitted or top-dose-only effect; note: potency is the fitted concentration of half-maximal effect; % is set by controls: 0 for no effect and ±100 for the full control effect; nearly all actives have a fitted effect of over 60% in size
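Agonist response is measured as cAMP accumulation in an RXFP1-transfected HEK293T line under PDE4 inhibition. Values are scaled between buffer-only and 29 nM porcine relaxin, and EC50s come from standard Hill equation fits.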
* hit, by the source's call; ? = inconclusive; / = not tested or not shown; ! = a repeat was not active; [ ] = remark or other dose.

SMILES | gsp antag | RXFP1 antag | gsp agonist | RXFP1 ag
CCN1C(=O)/C(=C\C(=O)c2cccs2)c2cc(Br)ccc21 | -4.4% | -66.2* | -20.2% | 2.1%
O=C(Nc1ccc(N2CCOCC2)c(Cl)c1)c1ccc(Cl)cc1 | -28.5% | -82.7* | 4.0%[15.4 µM] | 1.6%
COc1ccc(CCC(=O)NCc2ccccc2OC)cc1 | 3.16µM* | 12.0 | ? | 3.3%
COc1ccc(C(=O)Nc2ccccc2C(=O)O)cc1NC(=O)C(c1ccccc1)c1ccccc1 | 39.8µM* | -24.2 | -1.7% | 0.5%
S=c1[nH]nc(-c2cccnc2)n1/N=C/c1ccc(Br)s1 | ? | -4.1 | -4.8%[15.4 µM] | 1.1%
COc1ccccc1CCNC(=O)c1ccc(OC)c(OC2CCN(C(C)C)CC2)c1 | 22.3% | -18.4 | -4.6%[15.4 µM] | -0.4%
COc1ccc(S(=O)(=O)Nc2cccc(-c3ccc(N4CCCC4)nn3)c2)cc1F | / | -3.1 | / | 0.8%
Cc1nc2ccc(S(=O)(=O)CCC(=O)Nc3ccc(C)c(C)c3)cc2s1 | / | -2.2 | / | 0.1%
Cc1cccc(OCC(=O)N(Cc2ccco2)c2c(N)n(Cc3ccccc3)c(=O)[nH]c2=O)c1 | 50.1µM* | -5.8 | -30.6% | -0.9%
O=C(Nc1ccc(N2CCN(c3ccc(C(F)(F)F)cn3)CC2)nc1)c1cccs1 | -4.5% | -5.6 | 10.4%[15.4 µM] | 6.4%
O=C1C(=O)N(Cc2cccnc2)C(c2ccc(Br)cc2)/C1=C(\O)c1ccc2c(c1)OCCO2 (configuration not stated) | 11.7% | -0.3 | 8.91µM* | ?
CC(c1ccccc1)N1C(=O)c2ccc(C(=O)Nc3ccccc3C(=O)O)cc2C1=O (configuration not stated) | 15.8µM* | -73.7* | -0.5% | 2.3%
COc1cc(C2C(C(=O)c3ccc(C)o3)=C(O)C(=O)N2CCN2CCOCC2)ccc1OCCC(C)C (configuration not stated) | 4.6% | 7.7 | 38.3%[15.4 µM] | 15.8µM*
CCOc1ccc(-n2cc(-c3ccccc3)c3c(=O)[nH]cnc32)cc1 | ? | -97.1* | 18.8% | 0.1%
O=C(Nc1ccc(O)cc1C(=O)O)c1ccc2c(c1)C(=O)N(Cc1ccco1)C2=O | 31.6µM* | 1.0 | -13.4% | 0.7%
CCOC(=O)c1c(NC(=O)CSc2cn(CCNC(=O)c3ccccc3OC)c3ccccc23)sc2c1CCC2 | / | / | / | 0.2%
Cn1cc(CNC(=O)c2cc(-c3ccccc3)nc3ccc(Br)cc23)cn1 | 3.8% | 1.0 | 28.6%[15.4 µM] | ?
CNC(=O)c1c(I)c(NC(=O)CCCCC(=O)Nc2c(I)c(C(=O)O)c(I)c(C(=O)NC)c2I)c(I)c(C(=O)O)c1I | / | 14.6 | / | /
O=c1c2c(-c3ccc([N+](=O)[O-])cc3)csc2nc2n1CCC2 | 10.2% | 11.4 | 22.4µM* | ?
CCCNC(=O)C1CCC(Cn2c(=O)c3sccc3n(CC(=O)Nc3ccccc3C)c2=O)CC1 (configuration not stated) | / | 1.3 | / | 9.2%
CC1CCCCC1NC(=O)COC(=O)c1c2c(nc3ccccc13)/C(=C\c1ccco1)CC2 (configuration not stated) | -13.2% | -65.5* | ? | /
Cc1ccc(-c2nn(-c3ccccc3)cc2/C=C2\SC(=S)N(CC(=O)O)C2=O)cc1 | ? | 8.1 | -33.2% | -0.3%
COc1ccc(C(=O)Nc2ccccc2C(=O)O)cc1Cl | ? | -12.1 | -9.5% | 0.2%
O=C1/C(=C/c2ccc([N+](=O)[O-])cc2)Oc2cc(O)ccc21 | 22.4µM* | -6.0 | 1.0%[15.4 µM] | -0.9%
COc1ccc(Cn2c(CNS(=O)(=O)c3ccc(C)c(C)c3)nc3cccnc32)cc1 | / | 12.7 | / | 4.3%
SMILES | gsp antag | RXFP1 antag | gsp agonist | RXFP1 ag
COc1ccccc1NC(=O)c1ccccc1NC(=O)c1ccccc1 | / | -13.5 | / | 0.9%
CCCc1cc(-c2n[nH]c(=S)n2-c2cccc(C)c2)cs1 | / | -30.7 | -4.4%[15.4 µM] | 0.6%
CCCCC/C=C/C/C=C/CCCCCCCC(=O)NC(C)c1ccccc1 (configuration not stated) | / | -27.4 | / | /
O=C(c1cc(COc2cccc3cnccc23)on1)N1CCCC(CCCO)C1 (configuration not stated) | 35.5µM* | -13.7 | 10.9% | 0.2%
N#Cc1ccc(-c2ccc(OCC(=O)NN=Cc3ccncc3)cc2)cc1 | 35.5µM* | -27.7 | 7.6% | /
CCn1c(/C=C/c2cc[n+](C)cc2)nc2ccccc21 | 20.3% | 27.4 | ? | 28.2µM*
CCOc1cccc(CNc2ccc(O)cc2)c1OCc1ccccc1Cl | -17.7% | -88.9*! | -13.9% | -3.2%
COC(=O)c1c(-c2cccs2)csc1NC(=O)COc1ccc(C(C)(C)C)cc1 | / | -23.9 | / | 3.7%
Cc1cccc(-n2c(-c3csc(C(C)C)c3)n[nH]c2=S)c1 | -30.4% | -71.0* | 17.2% | -0.5%
COc1ccc2cc(C=O)ccc2c1 | / | -28.4 | / | /
Fc1ccc(Br)cc1C1C=C(c2ccc(Br)s2)Nc2ncnn21 (configuration not stated) | ? | -68.2* | -6.3% | 8.6%
O=C(C=Cc1cccc(Cl)c1)c1ccccc1 | 1.2% | -61.6* | ? | /
COc1cc(/C=N/NC(=O)Cn2cnc3c2c(=O)n(C)c(=O)n3C)ccc1O | 6.6% | 41.2 | 22.4µM* | 15.8µM*
CN1CCN(C(=O)C2=C[C@@H](c3ccc(C(F)(F)F)cc3)C[C@@H](OCCCCO)O2)CC1 | -2.7% | / | / | 0.6%
CCOC(=O)C1CCCN(S(=O)(=O)c2ccc(N3CCCCS3(=O)=O)cc2)C1 (configuration not stated) | / | 2.8 | / | 4.7%
COc1ccc(C(=O)N2c3nc(-c4ccco4)nn3C3(CCCCC3)[C@@H]3CCCC[C@@H]32)cc1OC | / | -25.7 | / | 0.1%
CCOC(=O)c1c(CN2CCN(C)CC2)n(-c2ccccc2)c2cc(Br)c(O)cc12 | -20.7% | -16.7 | 19.5% | -2.8%
O=C(Nc1ccc2nc(SCC(=O)N3CCCC3)sc2c1)c1cccc(Br)c1 | / | -29.5 | / | -1.0%
CCCOc1ccc2c(c1)CC[C@@H]1[C@@H]2CC[C@]2(C)C(OC)CC[C@@H]12 (some centres not stated) | / | -10.3 | / | /
CCCCCCn1c(=O)c2c(ncn2C)n(C)c1=O | / | -12.5 | / | /
COc1cccc(CN2CCCN(S(=O)(=O)c3ccc(Br)cc3)CC2)c1 | 39.8µM* | -6.1 | 3.0% | -0.6%
N#CCCn1nc(-c2ccc(Br)cc2)cc1Nc1ccccc1NC(=O)C(F)(F)F | 31.6µM* | -12.3 | 18.7%[15.4 µM] | 1.6%
COc1ccc(C2Nc3ccccc3C(=O)N2Cc2ccccc2)cc1COc1ccc(Cl)cc1Cl (configuration not stated) | / | / | / | 3.8%
Cc1ccc(NC(=O)N2CCN(c3nnc(C)c4c(C)n(-c5ccccc5)nc34)CC2)cc1Cl | / | 0.9 | / | 0.3%
O=c1oc2cc(O)ccc2c2ccccc12 | 13.1% | 30.7 | 8.91µM* | 14.1µM*
CC(=O)Nc1cccc(NC(=O)CSc2nnc3ccc(-c4ccccn4)nn23)c1 | -6.8% | -16.8 | 26.8% | 2.5%
O=C(NCc1nc2ccccc2[nH]1)c1c(F)cccc1F | / | / | / | -2.3%
Cc1ccc(NC(=O)c2cc(N3C(=O)C=CC3=O)ccc2N2CCOCC2)cc1Cl | 18.4% | -71.4* | 2.2% | -0.5%
